# Out of some 360,000 compounds screened, about 25,000 (6.9%) were called active. Roughly 9% stayed inconclusive and do not appear here. The sample holds actives, similar compounds and a random draw of the others, so the mix is not that of the screen. Calls follow the shape of the dose curve; as a rule, active = well fitted inhibition curve with a large enough effect; inconclusive = small, poorly fitted or top-dose-only effect; inactive = flat fitted curve, though single readings scatter.
# Target: Luciferin 4-monooxygenase (Photinus pyralis) (UniProt P08659)
# Sequence (P08659 whole entry, looked up): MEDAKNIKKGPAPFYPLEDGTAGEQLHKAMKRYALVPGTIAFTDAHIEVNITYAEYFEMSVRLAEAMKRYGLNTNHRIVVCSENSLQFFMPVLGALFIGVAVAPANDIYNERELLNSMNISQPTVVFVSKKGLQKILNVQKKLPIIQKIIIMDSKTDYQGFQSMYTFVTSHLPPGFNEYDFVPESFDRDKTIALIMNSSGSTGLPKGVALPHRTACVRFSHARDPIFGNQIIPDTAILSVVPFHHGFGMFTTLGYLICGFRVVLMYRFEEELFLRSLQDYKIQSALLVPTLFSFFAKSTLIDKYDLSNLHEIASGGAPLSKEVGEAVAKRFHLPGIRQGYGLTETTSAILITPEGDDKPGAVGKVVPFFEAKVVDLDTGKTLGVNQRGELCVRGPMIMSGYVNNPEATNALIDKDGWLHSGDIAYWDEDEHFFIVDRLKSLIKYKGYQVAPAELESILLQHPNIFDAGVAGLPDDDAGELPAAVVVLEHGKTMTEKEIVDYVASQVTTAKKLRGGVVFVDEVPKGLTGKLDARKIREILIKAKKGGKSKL
# Experiment: qHTS profiling assay for firefly luciferase inhibitor/activator using purifed enzyme and Km concentrations of substrates (counterscreen for miR-21 project); also: nearly all actives have a fitted effect of over 55% in size;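 as to activity change, negative = inhibition: plate controls were vehicle for no effect and reference inhibitor for full effect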
# Settings: purified FLuc, luminescence inhibition; series mostly up to 57.5 µM; activity change, negative = inhibition: at the top concentration
# Summary of the method: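 Purified P. pyralis luciferase (10nM final) with 10uM D-luciferin and 10uM ATP (Km levels) in 50mM Tris acetate pH 7.5, 10mM Mg acetate, 0.01% Tween-20, 0.05% BSA; qHTS 6-point titration, ~60 µM downward; luminescence read.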
# Potency is read from the fitted curve at half-maximal effect.
Structure (SMILES),"activity change, negative = inhibition",Potency
O=C(NCc1ccccn1)c1cc2ccccc2oc1=O,–,13.5 µM (active)
COc1ccccc1N1CCN(C(=O)c2cn(-c3ccccc3)nc2-c2cccnc2)CC1,–,9.53 µM (active)
CC(=O)N1CCCc2cc(S(=O)(=O)N3CCC(C(=O)NC4CCCCC4)CC3)ccc21,-3.81% (inactive),–
C/C(=N\Nc1nc(N2CCOCC2)nc(N2CCOCC2)n1)c1ccc([N+](=O)[O-])cc1,-3.17% (inactive),–
Cc1cccc(C(=O)Nc2ccc(CC(=O)O)cc2)c1,–,9.53 µM (active)
CCOC(=O)c1[nH]c(C)c(CCC(=O)N2CCN(c3ccccc3)CC2)c1C,-3.07% (inactive),–
O=C(N/N=C/c1cc2c(cc1Br)OCO2)C1COc2ccccc2O1 (stereo unspecified),–,13.5 µM (active)
c1cc(-c2nn[nH]n2)ccc1CN1CCCCC1,-13.7% (inactive),–
CN(C(=O)C1CCOC1)c1nnc(-c2cccnc2)s1 (stereo unspecified),3.31% (inactive),–
CSc1ncccc1C(=O)NC1CCCCCC1,-1.16% (inactive),–
CCCNC(=O)c1ccccc1NC(=O)CSCc1ccc(OC)cc1,0.71% (inactive),–
CCOc1cccc(CC(=O)N2CCc3c([nH]c4ccccc34)C2c2ccc(OC)cc2)c1OCC (stereo unspecified),-2.95% (inactive),–
CCN1/C(=C/C(=S)Nc2ccccc2)Sc2ccccc21,–,10.7 µM (active)
CCc1ccc(C2C(C(=O)Nc3ccccc3)=C(C)Nc3c(C(=O)Nc4ccc(C)cc4)cnn32)cc1 (stereo unspecified),-4.9% (inactive),–
O=C(CN(CC1CCCO1)C(=O)CNS(=O)(=O)c1ccc(F)cc1)NCc1ccco1 (stereo unspecified),-0.026% (inactive),–
CCOc1ccc(C2C(C(=O)Nc3ccc(Cl)cc3)=C(C)Nc3nc(C(F)(F)F)nn32)cc1 (stereo unspecified),1.24% (inactive),–
c1ccc2c(CSCc3nc4ccccc4[nH]3)cccc2c1,–,10.7 µM (active)
Cc1ccc(-c2cc(N)n(Cc3cccc(Cl)c3)n2)cc1,-7.16% (inactive),–
O=S(=O)(c1ccc(Br)cc1)c1nnn2c1nc(N1CCOCC1)c1sccc12,4.66% (inactive),–
COc1cc(Cl)c(C)cc1NC(=O)CN1CCCCCC1,-4.1% (inactive),–
O=C(CCN1C(=O)c2ccccc2C1=O)C1=NN[C@@H]2C(=O)N(c3ccc(F)cc3)C(=O)[C@H]12,-0.377% (inactive),–
Cc1ccc(NC(=O)c2ccccn2)cc1S(=O)(=O)N1CCOCC1,-1.27% (inactive),–
Cc1noc(C)c1C(=O)Nc1ccccn1,20.3% (inactive),–
COc1cccc(-n2ccn(CC(=O)NCc3ccc(C)cc3)c(=O)c2=O)c1,4.44% (inactive),–
O=c1c2cc(Br)ccc2nc(-c2cccc(Cl)c2)n1O,-2.13% (inactive),–
CC1CCN(C(=O)COC(=O)c2cc(=O)[nH]c3ccccc23)CC1,–,10.7 µM (active)

Structure (SMILES),"activity change, negative = inhibition",Potency
CCc1ccccc1NC(=O)CSc1nnc(-c2ccccc2)c(-c2ccccc2)n1,-4.53% (inactive),–
Cc1cc(C)c2c(=O)[nH]c(SCC(=O)Nc3ccc(Br)cc3)nc2n1,-9.23% (inactive),–
COc1ccc(NS(=O)(=O)c2cccc(C(=O)NCCc3ccc(S(N)(=O)=O)cc3)c2)cc1,4.27% (inactive),–
COc1ccccc1C(=O)NC(CCSC)C(=O)N1CCN(C/C=C/c2ccccc2)CC1 (stereo unspecified),11.5% (inactive),–
CN(C)c1nc(=Nc2cccc(Cl)c2)ss1,–,3.38 µM (active)
CCOc1cccc(-c2nn3c(-c4ccccn4)nnc3s2)c1,-19.6% (inactive),–
O=C(NCCc1csc(-c2ccccc2)n1)c1ccccc1F,–,26.9 µM (active)
CC(=O)Nc1cc(C(=O)NCc2ccc(F)cc2Cl)ccc1Sc1ccc(Cl)cc1,-11.1% (inactive),–
COc1ccc(-n2nc(C(=O)NCCc3ccc(Cl)cc3)c3c4ccccc4n(C)c3c2=O)cc1Cl,-1.63% (inactive),–
CCc1ccc(NC(=O)CCNS(=O)(=O)c2cccs2)cc1,-19.1% (inactive),–
COc1cccc(N2CC(NC(=O)c3ccc4ccccc4c3)CC2=O)c1 (stereo unspecified),-1.3% (inactive),–
COc1ccc(Oc2cn[nH]c2-c2ccc(OC)cc2O)cc1,-12.5% (inactive),–
COc1ccc(C)cc1N(C)C(=O)c1coc(=O)c2ccccc12,-0.441% (inactive),–
COc1ccc(NC(=O)CCNC(=O)Cn2cnc3sc4c(c3c2=O)CCCC4)cc1OC,3.17% (inactive),–
Nc1ccc2nn(-c3ccc(Cl)cc3)nc2c1,–,0.757 µM (active)
c1ccc2[nH]c(-c3nc4ccccc4[nH]3)nc2c1,–,2.13 µM (active)
COc1ccc(N2CCN(C(=O)/C(C#N)=C/c3ccccc3)CC2)cc1,-14.4% (inactive),–
COc1cc(Cl)c(NC(=O)CC(C)S(=O)(=O)c2cc3c(cc2C)NC(=O)CO3)c(OC)c1 (stereo unspecified),4.64% (inactive),–
Cc1cn(C)c(CC(=O)NCc2ccccc2)c1C(=O)O,-0.767% (inactive),–
CCOC(=O)c1oc2ccccc2c1NC(=O)c1cccs1,13.2% (inactive),–
COc1ccc(NC(=O)c2cnc(NS(=O)(=O)c3ccccc3)nc2)cc1,0.658% (inactive),–
CCOC(OCC)c1ccc(/C=C\c2nccc(N)n2)cc1,–,8.49 µM (active)
CN(c1ccccc1)S(=O)(=O)c1ccc(Cl)c(C(=O)NCCc2c[nH]c3ccccc23)c1,1.57% (inactive),–
CCOC(=O)c1c(NC(=O)/C=C/c2ccc(OC)cc2)sc2c1CCC(C)C2 (stereo unspecified),-4.98% (inactive),–
O=C(NCC(=O)N(Cc1cccs1)C(C(=O)NC1CCCCC1)c1ccco1)c1cccs1 (stereo unspecified),0.0391% (inactive),–
Cc1oc(-c2ccccc2)nc1Cn1c(SCc2cccc(C(F)(F)F)c2)nc2cccnc21,-14.9% (inactive),–

Structure (SMILES),"activity change, negative = inhibition",Potency
O=c1oc2ccccc2cc1-c1cn(-c2ccccc2)c(=S)[nH]1,–,0.849 µM (active)
CCc1ccc(N(CC(=O)NCc2cccnc2)S(=O)(=O)c2ccccc2)cc1,–,0.135 µM (active)
CSc1ccc(Cl)c(C(=O)OCC(=O)N2CCNC2=O)c1,-4.07% (inactive),–
Cc1cccc(N(C(=O)Cc2cccs2)C(C(=O)NCc2ccco2)c2ccncc2)c1 (stereo unspecified),-0.4% (inactive),–
Cc1cc(C)nc(NS(=O)(=O)c2ccc(N/C=C\C(=O)c3cccs3)cc2)n1,-7.27% (inactive),–
O=C(COC(=O)c1cccs1)NCc1cccs1,-19.2% (inactive),–
Cc1cccc(NC(=O)COc2ccccc2C)n1,–,13.5 µM (active)
COc1ccc(CNC(=O)c2cc3c(=O)[nH]c4ccc(C)cc4c3s2)c(OC)c1,-8.78% (inactive),–
COc1ccc(OC)c(C(O)c2nc3ccccc3n2C)c1 (stereo unspecified),1.76% (inactive),–
CC(=O)c1ccc(-c2nnc(CCC(=O)N(C)Cc3cnc4ccccn34)o2)s1,-0.52% (inactive),–
COCCCN(C(=S)Nc1c(C)cc(C)cc1C)C(C)c1ccncc1 (stereo unspecified),0.293% (inactive),–
CC(=O)c1ccc(N2CCN(c3nc4c(S(=O)(=O)c5ccccc5)nnn4c4ccc(Cl)cc34)CC2)cc1,1.59% (inactive),–
COc1cc(CO)ccc1OCC(=O)Nc1cccc2ccccc12,–,10.7 µM (active)
O=C(Nc1ccn(Cc2ccccc2)n1)c1n[nH]c([N+](=O)[O-])c1Cl,–,0.849 µM (active)
CCOC(=O)c1cccc(NC(=O)c2cc(S(=O)(=O)N3CCCC(C)C3)cn2C)c1 (stereo unspecified),4.78% (inactive),–
COC(=O)c1sc(-c2ccc(C(C)(C)C)cc2)cc1NC(=O)/C=C/C(=O)O,–,1.51 µM (active)
Cc1ccc(CNC(=O)CSc2c3c(nc4cc(Cl)ccc24)CCCC3)cc1,3.6% (inactive),–
N#Cc1ccc(CN2CCN(CC(=O)Nc3ccccc3C(=O)NC3CC3)CC2)cc1,0.877% (inactive),–
Cc1ccc(S(=O)(=O)c2nc(-c3cccs3)oc2N2CCCCC2)cc1,-14% (inactive),–
COC(=O)c1cnc(N2CCN(c3ccccc3OC)CC2)c2ccccc12,2.92% (inactive),–
COC(=O)c1ccc(CSc2ccc(S(=O)(=O)N3CCCCC3)cn2)cc1,0.326% (inactive),–
COc1cc2[nH]c(=O)n(Cc3ccc(C(=O)NCc4ccc(C)cc4)cc3)c(=O)c2cc1OC,1.8% (inactive),–
Cc1ccc2ncc(C(=O)Nc3ccc(OC(F)(F)F)cc3)c(=O)n2c1,-5.88% (inactive),–
O=C(/C=C/c1cccc([N+](=O)[O-])c1)OCC(=O)N1CCOCC1,2.87% (inactive),–
O=C(N/N=C/c1cccnc1)c1cc2ccccc2cc1O,–,5.36 µM (active)
CCOC(=O)c1ccc(NC(=S)Nc2cc(C)cc(C)n2)cc1,-0.345% (inactive),–

Structure (SMILES),"activity change, negative = inhibition",Potency
CC1CCN(C(=O)Cn2c(=O)n(-c3ccc(Cl)cc3)c(=O)c3c4c(sc32)CCC4)CC1,4.6% (inactive),–
CCc1nnc(SCC(=O)Nc2cc(OC)ccc2OC)nc1CC,0.467% (inactive),–
C=CCNC(=O)COC(=O)CNC(=O)c1cc(Cl)cc([N+](=O)[O-])c1,2.04% (inactive),–
O=[N+]([O-])/C=C/c1ccc2c(ccn2Cc2ccccc2)c1,–,13.5 µM (active)
COc1ccc(CCNC(=O)c2cnc(Cl)c(Cl)c2)cc1,-8.36% (inactive),–
CCCc1nc2c(c(=O)c3ccccc3n2C)c(=O)n1C1CCCCCC1,-1.97% (inactive),–
O=S(=O)(NC1CC1)c1ccc(Cl)cc1,-1.93% (inactive),–
O=C(Nc1cccc(F)c1)NC1CCCCCCC1,–,15.1 µM (active)
COC(=O)c1nc(NC(=O)c2ccc(F)cc2)n[nH]1,-14.8% (inactive),–
NC(=O)NC(CC(=O)NNC(=O)c1ccccn1)c1ccc(Cl)cc1 (stereo unspecified),-1.76% (inactive),–
Cc1ccnc(NS(=O)(=O)c2ccc(NC(=O)c3ccc(S(=O)(=O)N(C)C)cc3)cc2)n1,-7.16% (inactive),–
CCOC(=O)c1cnc2c(C)cc(C)cc2c1Nc1ccc(N2CCOCC2)cc1,-12.7% (inactive),–
COC(=O)Cc1ccc(OC(=O)C2CCN(S(=O)(=O)c3ccc(OC)c(OC)c3)CC2)cc1,1.97% (inactive),–
Cc1ccc(S(=O)(=O)N(C)C)cc1NC(=O)CN1c2cccc3cccc(c23)S1(=O)=O,5.47% (inactive),–
CC1(C)CC(=O)C=C(c2ccc(Cl)c(C(F)(F)F)c2)C1,-1.98% (inactive),–
CC(C)(CNC(=O)CNC(=O)C1CCCCC1)N1CCOCC1,-0.324% (inactive),–
CCCOc1ccc(NC(=O)CC2C(=O)N(c3ccccc3)C(=O)N2Cc2ccco2)cc1 (stereo unspecified),-2.45% (inactive),–
Cc1nc2ccc(S(=O)(=O)N(C)CC(=O)NC(C)c3ccccc3)cc2s1 (stereo unspecified),0.0818% (inactive),–
COc1ccc(NS(=O)(=O)c2ccc(Oc3c(C#N)cccc3C#N)cc2)cc1,-2.11% (inactive),–
CN(CC(=O)NNC(=O)CNC(=O)c1ccccc1Cl)S(=O)(=O)c1ccc(Cl)cc1,-0.0194% (inactive),–
CCCNC(=O)Nc1ccccc1C(=O)Nc1ccc(OC)cc1,-14.9% (inactive),–
Cc1ccc(C)c(C(C)NC(=O)C2CCCO2)c1 (stereo unspecified),-0.0636% (inactive),–
Cc1c(C(C)CCCO)oc(=O)c2c1Oc1c(C)c(C(C)C[C@@H](C)O)oc(=O)c1C2 (stereo partly specified),2.46% (inactive),–

# Source: PubChem BioAssay AID588342 (National Center for Advancing Translational Sciences (NCATS), 2011)
